# Experimental data from article PMC7862700, “An all-to-all approach to the identification of sequence-specific readers for epigenetic DNA modifications on cytosine”.
# Key:
# Experiment in all cases: DAPPL (digital affinity profiling via proximity ligation, sequencing); 10 mM Tris-HCl pH 7.5, 50 mM NaCl, 1 mM DTT, 4% glycerol, room temperature, 30 min; GST-TFs on glutathione beads, 16-mer random dsDNA library, 0.1% formaldehyde crosslink after washing; high values mean tight binding
# FLI1 = biological target: T1, FLI1 (Homo sapiens, UniProt Q01543 1-452); conditions: protein: recombinant; tags: N-terminal GST; dsDNA, one strand shown
# T1 sequence: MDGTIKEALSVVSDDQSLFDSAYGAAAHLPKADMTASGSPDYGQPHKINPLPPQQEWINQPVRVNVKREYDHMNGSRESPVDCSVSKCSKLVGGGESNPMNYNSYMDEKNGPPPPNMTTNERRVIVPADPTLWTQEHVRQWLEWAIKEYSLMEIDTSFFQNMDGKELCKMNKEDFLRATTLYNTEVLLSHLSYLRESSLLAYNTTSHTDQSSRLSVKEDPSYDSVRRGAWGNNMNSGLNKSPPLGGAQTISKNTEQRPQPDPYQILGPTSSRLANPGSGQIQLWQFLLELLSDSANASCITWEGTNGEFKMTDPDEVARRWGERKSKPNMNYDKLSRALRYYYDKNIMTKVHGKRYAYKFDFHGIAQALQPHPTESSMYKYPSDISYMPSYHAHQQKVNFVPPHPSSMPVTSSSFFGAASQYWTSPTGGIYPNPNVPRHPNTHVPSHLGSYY
# How it was run: (§1)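 Pools of DNA-barcoded human transcription factors, expressed in yeast as GST fusions on glutathione beads and combined with a tag-only sample, were incubated with 200 nmole of a 16-mer random double-stranded DNA library. Incubation took 30 min at room temperature in Tris/NaCl/DTT/glycerol buffer and was followed by washing, 0.1% formaldehyde crosslinking, proximity ligation (BsaI/T4 ligase, 1 h, 37 °C), PCR amplification and sequencing on an Illumina NextSeq500. Binding signal is the ratio of a hexamer's read frequency for a factor to its frequency for the tag-only sample.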
# ELK1 = biological target: T2, ELK1 (Homo sapiens, UniProt P19419 1-428); conditions: protein: recombinant; tags: N-terminal GST; dsDNA, one strand shown
# T2 sequence: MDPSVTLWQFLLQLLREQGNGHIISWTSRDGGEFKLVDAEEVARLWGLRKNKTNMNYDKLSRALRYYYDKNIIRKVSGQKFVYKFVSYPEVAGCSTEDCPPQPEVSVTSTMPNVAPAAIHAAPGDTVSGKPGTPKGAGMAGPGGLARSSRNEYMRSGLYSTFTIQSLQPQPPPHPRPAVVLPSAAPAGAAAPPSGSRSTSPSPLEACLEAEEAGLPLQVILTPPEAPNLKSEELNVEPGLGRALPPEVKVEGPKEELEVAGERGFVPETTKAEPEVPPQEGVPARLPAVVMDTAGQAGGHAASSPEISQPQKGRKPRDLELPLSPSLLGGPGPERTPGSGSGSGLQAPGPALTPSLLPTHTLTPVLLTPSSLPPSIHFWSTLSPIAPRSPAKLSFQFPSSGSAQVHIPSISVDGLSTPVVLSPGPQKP
# How it was run: as §1
# GABPA = biological target: T3, GABPA (Homo sapiens, UniProt Q06546 1-454); conditions: protein: recombinant; tags: N-terminal GST; dsDNA, one strand shown
# T3 sequence: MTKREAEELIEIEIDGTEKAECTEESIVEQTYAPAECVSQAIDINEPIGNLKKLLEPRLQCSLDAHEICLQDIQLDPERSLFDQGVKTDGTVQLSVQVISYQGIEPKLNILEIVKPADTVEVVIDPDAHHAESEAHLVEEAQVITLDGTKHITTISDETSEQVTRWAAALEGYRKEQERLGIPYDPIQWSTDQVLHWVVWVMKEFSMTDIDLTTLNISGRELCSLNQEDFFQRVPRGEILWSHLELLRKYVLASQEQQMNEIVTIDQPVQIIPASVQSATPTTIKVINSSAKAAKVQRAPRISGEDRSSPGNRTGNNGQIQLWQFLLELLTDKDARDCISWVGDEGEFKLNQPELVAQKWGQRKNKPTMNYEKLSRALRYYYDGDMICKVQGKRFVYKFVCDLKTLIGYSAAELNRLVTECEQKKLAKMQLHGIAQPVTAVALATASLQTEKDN
# How it was run: as §1
# ERG = biological target: T4, ERG (Homo sapiens, UniProt P11308 1-479); conditions: protein: recombinant; tags: N-terminal GST; dsDNA, one strand shown
# T4 sequence: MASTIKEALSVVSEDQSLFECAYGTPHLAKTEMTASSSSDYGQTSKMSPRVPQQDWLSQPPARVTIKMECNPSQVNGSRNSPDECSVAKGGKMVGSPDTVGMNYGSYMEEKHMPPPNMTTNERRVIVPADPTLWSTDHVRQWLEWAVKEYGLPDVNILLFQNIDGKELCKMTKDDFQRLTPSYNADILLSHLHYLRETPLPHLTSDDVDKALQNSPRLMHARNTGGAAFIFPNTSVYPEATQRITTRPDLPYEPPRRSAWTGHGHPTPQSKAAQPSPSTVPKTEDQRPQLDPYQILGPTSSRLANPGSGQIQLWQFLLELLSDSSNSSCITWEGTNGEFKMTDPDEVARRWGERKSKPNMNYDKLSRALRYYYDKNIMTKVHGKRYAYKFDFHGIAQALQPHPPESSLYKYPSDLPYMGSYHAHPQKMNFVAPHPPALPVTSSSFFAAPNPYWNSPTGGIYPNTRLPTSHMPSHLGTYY
# How it was run: as §1
# ELF1 = ELF1 (Homo sapiens, UniProt P32519 1-619); conditions: protein: recombinant; tags: N-terminal GST; dsDNA, one strand shown
# How it was run: as §1
# EHF = biological target: T5, EHF (Homo sapiens, UniProt Q9NZC4 1-300); conditions: protein: recombinant; tags: N-terminal GST; dsDNA, one strand shown
# T5 sequence: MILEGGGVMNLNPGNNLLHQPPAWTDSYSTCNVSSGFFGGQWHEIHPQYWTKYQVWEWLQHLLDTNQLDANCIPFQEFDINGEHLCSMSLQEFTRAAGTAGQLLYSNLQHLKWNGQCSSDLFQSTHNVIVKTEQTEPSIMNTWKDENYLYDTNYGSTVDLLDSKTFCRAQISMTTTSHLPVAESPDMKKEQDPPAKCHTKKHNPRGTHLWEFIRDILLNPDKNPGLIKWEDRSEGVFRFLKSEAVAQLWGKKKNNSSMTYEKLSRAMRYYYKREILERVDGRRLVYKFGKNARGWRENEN
# How it was run: as §1
# SPI1 = SPI1 (Homo sapiens, UniProt P17947 1-270); conditions: protein: recombinant; tags: N-terminal GST; dsDNA, one strand shown
# How it was run: as §1
# SPIB = SPIB (Homo sapiens, UniProt Q01892 1-262); conditions: protein: recombinant; tags: N-terminal GST; dsDNA, one strand shown
# How it was run: as §1
# ELK3 = biological target: T6, ELK3 (Homo sapiens, UniProt P41970 1-407); conditions: protein: recombinant; tags: N-terminal GST; dsDNA, one strand shown
# T6 sequence: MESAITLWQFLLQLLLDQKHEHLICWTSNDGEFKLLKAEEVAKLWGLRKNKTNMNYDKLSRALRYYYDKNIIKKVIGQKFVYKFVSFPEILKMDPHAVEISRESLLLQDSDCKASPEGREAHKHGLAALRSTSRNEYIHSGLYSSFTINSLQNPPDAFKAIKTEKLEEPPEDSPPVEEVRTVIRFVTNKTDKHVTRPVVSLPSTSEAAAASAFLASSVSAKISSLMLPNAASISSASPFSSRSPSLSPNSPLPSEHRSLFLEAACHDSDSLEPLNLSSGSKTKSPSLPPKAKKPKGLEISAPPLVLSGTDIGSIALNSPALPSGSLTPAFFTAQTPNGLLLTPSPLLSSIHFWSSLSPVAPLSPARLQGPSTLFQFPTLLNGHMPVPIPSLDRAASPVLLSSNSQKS
# How it was run: as §1
# FEV = biological target: T7, FEV (Homo sapiens, UniProt Q99581 1-238); conditions: protein: recombinant; tags: N-terminal GST; dsDNA, one strand shown
# T7 sequence: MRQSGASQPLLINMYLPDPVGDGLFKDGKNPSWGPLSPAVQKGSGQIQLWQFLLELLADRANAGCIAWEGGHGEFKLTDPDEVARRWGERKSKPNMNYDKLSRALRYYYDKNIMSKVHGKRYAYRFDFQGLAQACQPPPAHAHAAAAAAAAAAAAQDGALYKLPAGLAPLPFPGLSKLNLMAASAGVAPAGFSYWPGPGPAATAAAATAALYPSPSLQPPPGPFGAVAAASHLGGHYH
# How it was run: as §1
# ETV5 = ETV5 (Homo sapiens, UniProt P41161 1-510); conditions: protein: recombinant; tags: N-terminal GST; dsDNA, one strand shown
# How it was run: as §1
# HSF1 = HSF1 (Homo sapiens, UniProt Q00613 1-529); conditions: protein: recombinant; tags: N-terminal GST; chain copies: 3; dsDNA, one strand shown
# How it was run: as §1
# SPIC = biological target: T8, SPIC (Homo sapiens, UniProt Q8N5J4 1-248); conditions: protein: recombinant; tags: N-terminal GST; dsDNA, one strand shown
# T8 sequence: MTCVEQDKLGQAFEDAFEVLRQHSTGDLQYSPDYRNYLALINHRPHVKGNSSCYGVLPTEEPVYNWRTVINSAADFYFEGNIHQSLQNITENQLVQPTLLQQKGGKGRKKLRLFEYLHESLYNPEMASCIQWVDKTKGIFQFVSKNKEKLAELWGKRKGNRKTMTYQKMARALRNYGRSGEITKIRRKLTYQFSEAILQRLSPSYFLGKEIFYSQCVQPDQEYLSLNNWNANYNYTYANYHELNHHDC
# How it was run: as §1
# ELF4 = ELF4 (Homo sapiens, UniProt Q99607 1-663); conditions: protein: recombinant; tags: N-terminal GST; dsDNA, one strand shown
# How it was run: as §1
# ELK4 = biological target: T9, ELK4 (Homo sapiens, UniProt P28324-2 1-405); conditions: protein: recombinant; tags: N-terminal GST; dsDNA, one strand shown
# T9 sequence: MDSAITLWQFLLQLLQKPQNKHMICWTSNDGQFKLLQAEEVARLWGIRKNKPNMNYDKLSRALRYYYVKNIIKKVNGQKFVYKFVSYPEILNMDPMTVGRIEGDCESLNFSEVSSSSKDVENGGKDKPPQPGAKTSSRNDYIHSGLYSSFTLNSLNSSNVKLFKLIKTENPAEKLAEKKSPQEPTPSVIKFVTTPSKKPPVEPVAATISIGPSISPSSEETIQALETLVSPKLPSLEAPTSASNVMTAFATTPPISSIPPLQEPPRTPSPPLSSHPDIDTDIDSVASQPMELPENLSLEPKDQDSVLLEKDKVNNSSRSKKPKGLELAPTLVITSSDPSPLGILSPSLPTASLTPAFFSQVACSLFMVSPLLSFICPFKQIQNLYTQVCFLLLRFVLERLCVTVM
# How it was run: as §1
# ETV2 = biological target: T10, ETV2 (Homo sapiens, UniProt O00321 1-342); conditions: protein: recombinant; tags: N-terminal GST; dsDNA, one strand shown
# T10 sequence: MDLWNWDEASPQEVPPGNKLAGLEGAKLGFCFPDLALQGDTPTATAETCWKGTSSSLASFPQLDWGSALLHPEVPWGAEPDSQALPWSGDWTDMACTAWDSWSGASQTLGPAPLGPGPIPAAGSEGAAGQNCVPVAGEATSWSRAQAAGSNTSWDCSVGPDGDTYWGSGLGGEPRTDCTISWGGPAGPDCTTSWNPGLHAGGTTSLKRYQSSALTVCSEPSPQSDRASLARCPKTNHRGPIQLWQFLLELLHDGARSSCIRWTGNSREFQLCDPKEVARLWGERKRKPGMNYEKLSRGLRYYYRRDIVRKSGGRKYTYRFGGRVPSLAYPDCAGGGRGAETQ
# How it was run: as §1
# ELF3 = biological target: T11, ELF3 (Homo sapiens, UniProt P78545 1-371); conditions: protein: recombinant; tags: N-terminal GST; dsDNA, one strand shown
# T11 sequence: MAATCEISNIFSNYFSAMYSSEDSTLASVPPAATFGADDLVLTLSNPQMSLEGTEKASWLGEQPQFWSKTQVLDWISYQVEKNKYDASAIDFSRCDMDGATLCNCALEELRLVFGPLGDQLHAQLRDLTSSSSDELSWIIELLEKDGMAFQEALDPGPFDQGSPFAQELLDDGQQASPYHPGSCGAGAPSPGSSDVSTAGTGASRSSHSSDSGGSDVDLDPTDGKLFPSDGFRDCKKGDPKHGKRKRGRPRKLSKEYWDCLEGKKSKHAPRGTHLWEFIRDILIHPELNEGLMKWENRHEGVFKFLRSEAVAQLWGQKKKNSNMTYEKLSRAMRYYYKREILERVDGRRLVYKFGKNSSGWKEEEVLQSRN
# How it was run: as §1
# CRX = CRX (Homo sapiens, UniProt O43186 1-299); conditions: protein: recombinant; tags: N-terminal GST; dsDNA, one strand shown
# How it was run: as §1
# ETV1 = ETV1 (Homo sapiens, UniProt P50549 1-477); conditions: protein: recombinant; tags: N-terminal GST; dsDNA, one strand shown
# How it was run: as §1
# ETV5, sequence (P41161 whole entry): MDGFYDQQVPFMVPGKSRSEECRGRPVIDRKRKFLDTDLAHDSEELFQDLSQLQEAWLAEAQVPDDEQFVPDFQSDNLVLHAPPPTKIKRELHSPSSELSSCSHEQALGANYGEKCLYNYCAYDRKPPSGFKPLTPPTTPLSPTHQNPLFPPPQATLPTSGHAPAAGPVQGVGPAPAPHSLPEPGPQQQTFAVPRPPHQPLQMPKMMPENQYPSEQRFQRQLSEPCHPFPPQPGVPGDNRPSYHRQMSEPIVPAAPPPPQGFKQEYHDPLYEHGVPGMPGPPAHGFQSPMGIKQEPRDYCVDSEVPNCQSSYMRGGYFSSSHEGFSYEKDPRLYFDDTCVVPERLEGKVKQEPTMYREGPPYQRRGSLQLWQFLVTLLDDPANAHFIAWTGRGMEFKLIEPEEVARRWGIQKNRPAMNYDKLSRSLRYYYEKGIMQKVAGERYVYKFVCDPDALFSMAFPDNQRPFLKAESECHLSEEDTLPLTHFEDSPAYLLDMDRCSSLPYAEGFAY
# CRX, sequence (O43186 whole entry): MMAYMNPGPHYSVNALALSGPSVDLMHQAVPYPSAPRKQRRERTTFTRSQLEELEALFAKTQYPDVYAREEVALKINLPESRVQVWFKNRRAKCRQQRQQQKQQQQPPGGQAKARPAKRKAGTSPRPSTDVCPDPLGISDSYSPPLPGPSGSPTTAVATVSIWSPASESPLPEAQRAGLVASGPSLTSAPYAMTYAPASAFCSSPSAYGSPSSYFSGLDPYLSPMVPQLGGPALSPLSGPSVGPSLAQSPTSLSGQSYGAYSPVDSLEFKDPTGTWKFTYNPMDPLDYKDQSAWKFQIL
# ELF1, sequence (P32519 whole entry): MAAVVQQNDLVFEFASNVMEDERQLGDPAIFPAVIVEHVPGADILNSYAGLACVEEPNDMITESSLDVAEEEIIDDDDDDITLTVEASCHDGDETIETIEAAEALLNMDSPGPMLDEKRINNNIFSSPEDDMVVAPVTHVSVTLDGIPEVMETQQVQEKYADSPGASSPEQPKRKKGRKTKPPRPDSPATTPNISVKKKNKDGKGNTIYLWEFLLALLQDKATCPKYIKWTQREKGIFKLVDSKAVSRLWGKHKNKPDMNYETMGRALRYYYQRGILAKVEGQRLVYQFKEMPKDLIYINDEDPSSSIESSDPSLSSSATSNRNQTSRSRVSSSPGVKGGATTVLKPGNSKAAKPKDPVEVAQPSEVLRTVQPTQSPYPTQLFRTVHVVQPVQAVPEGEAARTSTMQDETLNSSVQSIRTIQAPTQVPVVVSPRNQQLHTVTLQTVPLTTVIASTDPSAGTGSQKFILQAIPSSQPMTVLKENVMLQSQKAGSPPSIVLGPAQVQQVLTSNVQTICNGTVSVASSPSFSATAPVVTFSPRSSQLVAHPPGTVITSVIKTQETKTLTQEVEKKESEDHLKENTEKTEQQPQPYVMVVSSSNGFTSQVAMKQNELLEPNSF
# HSF1, sequence (Q00613 whole entry): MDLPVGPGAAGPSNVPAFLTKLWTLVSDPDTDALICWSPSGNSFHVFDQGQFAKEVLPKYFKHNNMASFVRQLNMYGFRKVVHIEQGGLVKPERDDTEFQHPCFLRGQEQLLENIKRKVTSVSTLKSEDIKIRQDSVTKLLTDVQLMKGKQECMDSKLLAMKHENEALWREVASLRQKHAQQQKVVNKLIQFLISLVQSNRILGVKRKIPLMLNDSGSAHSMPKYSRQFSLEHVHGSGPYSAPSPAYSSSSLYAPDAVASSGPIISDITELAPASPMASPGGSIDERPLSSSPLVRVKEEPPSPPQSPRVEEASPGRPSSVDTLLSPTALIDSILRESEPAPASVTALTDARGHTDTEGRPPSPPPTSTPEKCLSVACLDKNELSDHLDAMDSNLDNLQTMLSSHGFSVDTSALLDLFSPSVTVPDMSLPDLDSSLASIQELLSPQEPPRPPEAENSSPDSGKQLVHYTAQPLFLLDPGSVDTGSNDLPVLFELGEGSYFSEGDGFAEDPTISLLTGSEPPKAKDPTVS
# ELF4, sequence (Q99607 whole entry): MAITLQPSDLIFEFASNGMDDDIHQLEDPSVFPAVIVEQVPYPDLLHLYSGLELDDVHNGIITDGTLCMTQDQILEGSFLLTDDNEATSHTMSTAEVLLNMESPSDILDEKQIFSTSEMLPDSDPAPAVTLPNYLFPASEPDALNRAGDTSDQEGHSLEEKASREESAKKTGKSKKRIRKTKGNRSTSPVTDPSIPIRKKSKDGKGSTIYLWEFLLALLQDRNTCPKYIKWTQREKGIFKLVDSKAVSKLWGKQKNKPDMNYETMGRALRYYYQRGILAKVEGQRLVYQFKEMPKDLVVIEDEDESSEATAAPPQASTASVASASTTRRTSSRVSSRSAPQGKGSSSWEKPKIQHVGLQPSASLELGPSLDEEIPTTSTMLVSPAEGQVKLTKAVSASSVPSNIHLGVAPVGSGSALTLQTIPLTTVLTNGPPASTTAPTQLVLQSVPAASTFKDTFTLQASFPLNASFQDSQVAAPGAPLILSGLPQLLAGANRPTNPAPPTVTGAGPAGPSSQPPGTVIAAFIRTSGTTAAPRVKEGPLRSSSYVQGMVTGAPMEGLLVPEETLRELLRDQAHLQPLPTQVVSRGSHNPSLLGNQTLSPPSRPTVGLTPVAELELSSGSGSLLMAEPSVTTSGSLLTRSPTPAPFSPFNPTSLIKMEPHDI
# ETV1, sequence (P50549 whole entry): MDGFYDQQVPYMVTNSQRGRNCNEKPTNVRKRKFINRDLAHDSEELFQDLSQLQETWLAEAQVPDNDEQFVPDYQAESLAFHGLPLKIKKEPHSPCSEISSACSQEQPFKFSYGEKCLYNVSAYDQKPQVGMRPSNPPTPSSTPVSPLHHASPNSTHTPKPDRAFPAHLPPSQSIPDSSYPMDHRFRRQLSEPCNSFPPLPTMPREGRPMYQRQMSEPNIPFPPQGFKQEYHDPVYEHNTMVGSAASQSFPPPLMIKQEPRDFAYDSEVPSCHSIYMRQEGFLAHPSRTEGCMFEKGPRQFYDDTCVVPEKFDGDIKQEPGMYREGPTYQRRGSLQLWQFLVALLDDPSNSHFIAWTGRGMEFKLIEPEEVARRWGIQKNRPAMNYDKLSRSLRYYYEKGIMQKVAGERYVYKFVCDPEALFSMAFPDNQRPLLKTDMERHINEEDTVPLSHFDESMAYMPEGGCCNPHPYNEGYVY
# SPIB, sequence (Q01892 whole entry): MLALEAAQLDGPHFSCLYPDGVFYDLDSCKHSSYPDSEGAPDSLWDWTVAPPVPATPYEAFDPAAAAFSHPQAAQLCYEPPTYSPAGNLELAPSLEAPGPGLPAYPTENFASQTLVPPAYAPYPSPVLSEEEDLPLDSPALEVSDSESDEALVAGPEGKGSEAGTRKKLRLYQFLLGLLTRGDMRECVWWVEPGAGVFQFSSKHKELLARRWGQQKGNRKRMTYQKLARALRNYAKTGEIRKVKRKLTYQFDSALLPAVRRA
sequence,measurement,setting,value
AATTGA,binding signal,FLI1,"1.18 fold enrichment (6-mer frequency, TF over GST control)"
same,binding signal,ELK1,"1.19 fold enrichment (6-mer frequency, TF over GST control)"
same,binding signal,GABPA,"1.2 fold enrichment (6-mer frequency, TF over GST control)"
same,binding signal,ERG,"1.16 fold enrichment (6-mer frequency, TF over GST control)"
same,binding signal,ELF1,"1.15 fold enrichment (6-mer frequency, TF over GST control)"
same,binding signal,EHF,"1.25 fold enrichment (6-mer frequency, TF over GST control)"
same,binding signal,SPI1,"1.16 fold enrichment (6-mer frequency, TF over GST control)"
same,binding signal,SPIB,"1.2 fold enrichment (6-mer frequency, TF over GST control)"
same,binding signal,ELK3,"1.27 fold enrichment (6-mer frequency, TF over GST control)"
same,binding signal,FEV,"1.11 fold enrichment (6-mer frequency, TF over GST control)"
same,binding signal,ETV5,"1.22 fold enrichment (6-mer frequency, TF over GST control)"
same,binding signal,HSF1,"1.05 fold enrichment (6-mer frequency, TF over GST control)"
same,binding signal,SPIC,"1.1 fold enrichment (6-mer frequency, TF over GST control)"
same,binding signal,ELF4,"1.18 fold enrichment (6-mer frequency, TF over GST control)"
same,binding signal,ELK4,"1.18 fold enrichment (6-mer frequency, TF over GST control)"
same,binding signal,ETV2,"1.18 fold enrichment (6-mer frequency, TF over GST control)"
same,binding signal,ELF3,"1.3 fold enrichment (6-mer frequency, TF over GST control)"
same,binding signal,CRX,"1.1 fold enrichment (6-mer frequency, TF over GST control)"
same,binding signal,ETV1,"1.21 fold enrichment (6-mer frequency, TF over GST control)"
